Assay outcomes as filed in PubChem BioAssay.
IL-1B inflam inh: blocks inflammasome-driven IL-1 beta release; 360,000 compounds, 4.7% hits; THP-1 LPS/ATP IL-1B secretion, AlphaLISA, 16 h; hits give low values; activity change, % at 57.5 µM; AID 743279; in the data active = activity change below about -50%; inconclusive = mostly about -30% to -49%
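THP-1 cells pretreated 1 hr with compounds (up to 57.5 uM final), then stimulated with LPS (250 ng/mL final) plus ATP (1.25 mM final); secreted IL-1B measured by AlphaLISA after 16 hr, decreased signal indicating inhibition.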
HT1080 IDH1KD tx: HT-1080 IDH1 knockdown cell toxicity (counter line) | HT-1080 IDH1 knockdown viability, ATP luminescence, 48 h | 360,000 compounds, 2% hits | Potency, µM (top dose mostly 46.1 µM), for inactives: at the top dose activity, negative = toxicity, most hits filed as cytotoxic;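 note: potency is the fitted concentration of half-maximal effect; 0% = DMSO wells and -100% = cell-free medium wells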
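Assay cells: HT-1080 with IDH1 knockdown, 750 per well, RPMI/5% FBS. Exposure: 48 h at 37 °C following 2 h pre-incubation. Read: CellTiter-Glo luminescence; fitted concentration-response, curve class assigned.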
DT40 TDP1 CPT: growth inhibition of DT40 Tdp1-/-;hTDP1 cells with camptothecin (screen for TDP1 inhibitors); AID 686979; 420,000 compounds, 12% hits; chicken DT40 Tdp1-/-;hTDP1 cells + 20 nM CPT, ATP luminescence, 48 h; Potency, µM (top dose mostly 46.2 µM), for the others: at the top dose activity change, negative = growth inhibition, actives largely listed as inhibitors; note: potency is the fitted concentration of half-maximal effect; nearly all actives have a fitted effect of over 55% in size
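Chicken DT40 Tdp1-/- cells stably complemented with human TDP1 were seeded at 400 cells/well in medium containing 20 nM camptothecin, exposed to pin-transferred compounds, and grown at 37 °C for at least 48 hr. Viability was read as ATP luminescence.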
TDP1 cell noCPT: qHTS for Inhibitors of human tyrosyl-DNA phosphodiesterase 1 (TDP1): qHTS in cells in absence of CPT; AID 686978, 2013; Potency, µM (doses to about 46.2 µM), inactives show at the top dose activity change, negative = growth inhibition, hits mostly inhibitors; DT40 Tdp1-/- hTDP1 cells, no CPT, ATP luminescence, 48 h; 420,000 compounds, 15% hits; note: potency is the fitted concentration of half-maximal effect; nearly all actives have a fitted effect of over 55% in size
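Luminescent ATP content (CellTiter-Glo) served as the growth readout. Knockout chicken DT40 cells expressing human TDP1 were exposed to compounds without camptothecin for a minimum 48 hr at 37 °C.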
HT1080NT lethal: kills 2HG-producing HT-1080-NT fibrosarcoma cells; HT-1080-NT fibrosarcoma viability, CellTiter-Glo ATP luminescence, 48 h; Potency, µM (series often up to 46.1 µM), for the others: top-dose activity, negative = less viability, actives largely listed as cytotoxic; 360,000 compounds, 1.6% hits; AID 686970;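 note: NT is the 2HG producing partner of a matched IDH1 knockdown line; potency is the fitted concentration of half-maximal effect; 0% = DMSO-treated cells and -100% = media-only wells without cells; nearly all actives have a fitted effect of over 55% in size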
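Compounds were tested in concentration-response format on HT-1080-NT cells for 48 hours at 37 degrees C. Cell viability came from CellTiter-Glo luminescence; curves were classified by r2, response magnitude and activity.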
* marks the source's active call; other numbers are inactive results; ? = inconclusive; . = no result given. Compounds with a hit are over-represented: about 19% of the library has one in this group of screens. Unless noted, calls come from the whole dose curve; as a rule, active = well fitted curve in the direction sought with a large enough effect; inconclusive = small, poorly fitted or top-dose-only effect, or another doubt; inactive = no such curve, though single readings can be large; an effect the other way counts as inactive or inconclusive. Unless noted, % is set by controls: 0 for no effect and ±100 for the full control effect.

SMILES	IL-1B inflam inh	HT1080 IDH1KD tx	DT40 TDP1 CPT	TDP1 cell noCPT	HT1080NT lethal
CC(=O)Nc1cc2c(cc1Cl)-c1ccccc1C2O (stereo not given)	-6	-27%	-21%	0%	1%
COc1ccc(Oc2nc(-c3cccnc3)nc3ccccc23)cc1	?	18%	?	?	15%
CC(C)=CCC/C(C)=C/CNC(=O)C[C@H]1C[C@H](C(=O)N2CCCCC2)[C@@]2(CCc3ccccc3)c3[nH]c4ccc(Cl)cc4c3CCN2C1=O	-4	6%	-7%	-4%	7%
CCC1(c2ccc(OC)cc2)NC(=O)N(CC(=O)NC2CCCCC2C)C1=O (stereo not given)	-24	3%	?	-7%	0%
Cc1noc(C)c1COc1ccc(C(=O)N2CCC(C(N)=O)CC2)cc1	22	13%	15%	25%	5%
CCCCCOc1ccc(NC(=O)c2cc(SC)ccc2Cl)cc1	15	-8%	23µM*	13µM*	12%
O=C(CCS(=O)(=O)c1nc(-c2ccc3c(c2)OCO3)cc(C(F)(F)F)n1)Nc1ccc(F)cc1F	.	.	?	21µM*	.
CC(C)CC(=O)Nc1ccccc1N1CCN(C(=O)c2ccccc2)CC1	10	-1%	-26%	-17%	7%
COc1cccc(N2C(N)=NC(N)=NC2(C)C)c1	11	2.3µM*	5.2µM*	1µM*	6.5µM*
O=[N+]([O-])c1ccc(OC/C=C2\Oc3ccc([N+](=O)[O-])cc3C2N2CCOCC2)cc1 (stereo not given)	-59*	-28%	?	23µM*	?
CCOC(=O)CNS(=O)(=O)c1ccc(S(=O)(=O)NC2CC2)cc1	?	17%	-2%	2%	10%
CCC(=Cc1ccccc1OC)c1ccncc1	-6	?	-2%	?	-20%
O=C(c1cccc(F)c1)N1CCC2(CC1)CCN(c1cccc(-c3ccccc3)c1)CC2	.	.	?	16µM*	.
COc1ccc2c(c1OC)C(=O)O[C@@H]2[C@H]1c2c(cc3c(c2OC)OCO3)CCN1C	.	.	4%	-25%	.
Cc1cc(C)nc(Nc2cccc(C(F)(F)F)c2)n1	14	9%	-25%	-43%	20%
Cc1ccc(/C(N)=N/OC(=O)c2cccs2)cc1	-4	-9%	23µM*	21µM*	-1%
CC(=O)NCCCc1ccc(C(=O)COC(=O)CNC(=O)c2ccc3ccccc3c2)cc1	.	.	0%	3%	.
COc1ccccc1-c1ccccc1C1=CC(=O)CC(C)(C)C1=O	3	4%	-5%	-27%	7%
COCCn1nnnc1CN(CCc1ccccc1)Cc1cc2ccc(C)cc2[nH]c1=O	0	0%	?	26µM*	-2%
COc1ccc(N2CCN(C(=O)NC3CC(=O)N(c4ccc(OC)cc4)C3)CC2)cc1 (stereo not given)	0	-10%	?	-16%	-11%
COc1ccc(/C=C2\SC(=S)N(CCC(=O)NCCc3ccc(O)cc3)C2=O)cc1	-8	9%	?	16µM*	-4%
N#Cc1cccc(NC(=O)N2CCCC3(CCN(C(=O)c4csnn4)CC3)C2)c1	.	.	9%	-13%	.
COC(=O)[C@]12CCCCC=C1N(CCC1=CCCCC1)C(=O)[C@H](CC(=O)NCCc1ccccc1OC)C2	-52*	?	16µM*	?	?
CC(C)CC(=O)NC(=S)N1CCN(c2ccc([N+](=O)[O-])cc2Cl)CC1	-13	-4%	?	?	0%
Cc1nnn(-c2nonc2N)c1C(=O)N/N=C/c1ccccc1O	31	8.2µM*	4.1µM*	4.6µM*	6.5µM*
SMILES	IL-1B inflam inh	HT1080 IDH1KD tx	DT40 TDP1 CPT	TDP1 cell noCPT	HT1080NT lethal
CCCOc1ccc(/C=C2/C(=O)ON=C2C)cc1Cl	0	7%	18µM*	?	15%
CCN(CC)c1cc(C(F)(F)F)nc(-c2ccccn2)n1	-9	?	?	?	?
C/C=C/Cn1c(SCc2ccccc2)nc2c1c(=O)[nH]c(=O)n2C	1	-11%	21µM*	?	-16%
COc1ccc2cc(C(c3nnnn3CC3CCCO3)N3CCOCC3)c(=O)[nH]c2c1 (stereo not given)	4	2%	-7%	-16%	-2%
CCC(C)NCCOc1ccc(C)cc1[N+](=O)[O-] (stereo not given)	-54*	5%	0%	-21%	3%
O=C(/C=C/c1ccc(-c2ccccc2[N+](=O)[O-])o1)c1ccccc1	-67*	-26%	?	23µM*	-28%
Cc1ccc([C@H]2N[C@]3(CCCN(Cc4ccc(C(F)(F)F)cc4)C3=O)[C@H]3C(=O)N(C)C(=O)[C@@H]23)cc1	9	12%	21µM*	13µM*	-4%
COc1cccc(NC(=O)CN(C)C(=O)CNC(=O)c2ccc(Oc3ccccc3)cc2)c1	-96*	-21%	?	?	-19%
CCN(Cc1cccs1)C(=O)CN1C(=O)NC(c2ccccc2)(c2ccccc2)C1=O	-14	3%	?	?	-10%
CCCn1c2ccccc2c2cnn(CC(=O)N3CCN(C4CCCCC4)CC3)c(=O)c21	0	14%	0%	6%	7%
O=C(Nc1cc(Cl)ccc1-n1cncn1)c1ccc([N+](=O)[O-])o1	-65*	-22%	7.3µM*	10µM*	-22%
COC(=O)[C@]1(Cc2ccccc2)N[C@H](CN(C)C(=O)Nc2ccc(OC)cc2)[C@@H]2C(=O)N(Cc3ccccc3)C(=O)[C@@H]21	-26	-13%	18µM*	8.2µM*	-8%
CCO[C@H]1OC(C(=O)N2CCCCCCC2)=C[C@@H](c2ccccc2)[C@@H]1CCCO	1	-1%	?	?	6%
O=[N+]([O-])c1ccc(CP(=O)(c2ccccc2)c2ccccc2)cc1	2	-30%	?	?	-7%
Cc1ccc(-n2c(SCC(=O)N3CCOCC3)nnc2-c2ccncc2)cc1	-3	26%	-1%	0%	9%
COC(=O)CC1Oc2ccc(F)cc2-n2cc(-c3ccc(C)cc3)nc21 (stereo not given)	.	.	9.2µM*	7.3µM*	.
CN1C/C(=C/c2ccncc2)C(=O)/C(=C/c2ccncc2)C1	3	-4%	?	-29%	-6%
Cc1cc2c(cc1C)-c1nnnn1C(N1CCCCC1)C(=O)N2 (stereo not given)	29	1%	15µM*	9.2µM*	1%
Cn1c(SCC(=O)N2c3ccccc3CCc3ccccc32)nnc1-c1cc2ccccc2cc1O	?	-6%	16µM*	15µM*	-4%
CC(C)CNS(=O)(=O)c1ccc(CCC(=O)N2CCN(c3ccccc3)CC2)cc1	25	-9%	?	?	-14%
O=C(CCN1C(=O)/C(=C\c2ccccc2F)SC1=S)N1CCOCC1	-2	3%	?	0.73µM*	-4%
CC(=O)Nc1ccc(CNc2nc(NC(C)C)nc3ccsc23)cc1	-90*	-1%	0%	-24%	-3%
